In PubChem BioAssay (Tox21):
Several values for one entry are separate records, joined by “and”; a condition that tells them apart may be missing. Identical values can stand only once. Inconclusive results are not listed. A call without a number means that no potency is given here. Some structures have more than one record in an assay (separate samples or runs), and their calls can disagree. Activity calls are given as the source filed them. Unless noted, the call rests on the fitted dose curve.

Assays:
[1] = Nuclear factor erythroid 2-related factor 2/antioxidant responsive element (Nrf2/ARE) small molecule agonists: qHTS cell viability counter screen in human keratinocytes (AID 1919968; active means well fitted curve in the direction sought with a large enough effect in the repeat runs; an effect the other way counts as inactive or inconclusive; further: nearly all actives have a fitted effect of over 55% in size; further: potency means the concentration at half of the fitted maximal effect)
Method in brief: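 After a 5 h attachment period, ARE-reporter keratinocytes were dosed with compounds in DMSO and then cultured 23 h at 37 C. Cell viability came from CellTiter-Fluor signal read after a further 1 h.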

[2] = Nuclear factor erythroid 2-related factor 2/antioxidant responsive element (Nrf2/ARE) small molecule agonists: luciferase reporter gene qHTS assay in human keratinocytes (AID 1919969); further: nearly all actives have a fitted effect of over 35% in size; further: potency means the concentration at half of the fitted maximal effect
[3] = molecular target: Gonadotropin-releasing hormone receptor (Homo sapiens) (UniProt P30968); assay: Human gonadotropin-releasing hormone receptor (GnRHR) small molecule agonists, calcium flux assay in GnRHR-HEK293 cells (AID 1920063); further: nearly all actives have a fitted effect of over 35% in size
Gonadotropin-releasing hormone receptor (Homo sapiens), sequence (P30968 whole entry, looked up): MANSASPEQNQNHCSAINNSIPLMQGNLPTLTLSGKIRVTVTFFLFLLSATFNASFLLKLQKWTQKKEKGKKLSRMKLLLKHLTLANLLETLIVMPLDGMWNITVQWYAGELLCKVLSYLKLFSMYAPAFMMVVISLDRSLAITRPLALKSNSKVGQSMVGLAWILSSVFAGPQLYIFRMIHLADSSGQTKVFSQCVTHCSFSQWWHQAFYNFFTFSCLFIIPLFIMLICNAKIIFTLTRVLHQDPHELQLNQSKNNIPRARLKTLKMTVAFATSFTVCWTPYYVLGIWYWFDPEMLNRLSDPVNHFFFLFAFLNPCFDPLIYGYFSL
Method in brief: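 We seeded human GnRHR-expressing HEK293 cells for 18 hours, loaded them with calcium dye for an hour at 37 C, added test compounds, and recorded fluorescence intensity kinetically for three minutes.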

[4] = molecular target: KiSS-1 receptor (Homo sapiens) (UniProt Q969F8); assay: Human kisspeptin (KISS1R) small molecule agonists, calcium flux assay in KISS1R-HEK293 cells (AID 1920064; active means well fitted curve in the direction sought with a large enough effect in the repeat runs; an effect the other way counts as inactive or inconclusive)
KiSS-1 receptor (Homo sapiens), sequence (Q969F8 whole entry, looked up): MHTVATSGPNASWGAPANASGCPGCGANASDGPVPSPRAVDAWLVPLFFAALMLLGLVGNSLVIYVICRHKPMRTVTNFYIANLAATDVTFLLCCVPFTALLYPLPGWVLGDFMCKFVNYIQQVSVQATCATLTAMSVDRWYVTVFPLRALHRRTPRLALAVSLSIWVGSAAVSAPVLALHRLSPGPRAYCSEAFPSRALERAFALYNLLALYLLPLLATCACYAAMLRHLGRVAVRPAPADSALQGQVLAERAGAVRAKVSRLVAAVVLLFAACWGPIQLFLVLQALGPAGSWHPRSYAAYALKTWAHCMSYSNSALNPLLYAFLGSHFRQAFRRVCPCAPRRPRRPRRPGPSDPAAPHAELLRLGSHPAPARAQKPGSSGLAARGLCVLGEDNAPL
Method in brief: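 Kinetic calcium assay, 1 s sampling over 3 min at Ex/Em 480/540, in HEK293 cells engineered with human KISS1R; compounds delivered in DMSO after 1 h dye loading.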

[5] = G protein-coupled receptor (GPCR) small molecule agonists, calcium flux assay: HEK293 wild type cell line counter screen (AID 1920065)
Method in brief: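 Calcium-sensitive dye, loaded 1 h at 37 C into cells cultured 18 h, reports compound-evoked calcium release as fluorescence (Ex/Em 480/540), measured over 3 min. Agonist mode; 15-point titrations, triplicate.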

[6] = p53 small molecule agonists, cell-based qHTS assay with human liver microsomes: qHTS cell viability counter screen (AID 1963579); further: nearly all actives have a fitted effect of over 45% in size; further: potency means the concentration at half of the fitted maximal effect
Method in brief: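 In this multiplexed counter screen, the reporter plates were subsequently treated with CellTiter-Glo so that cell viability, reflected by luminescence, could be recorded for p53RE-bla cells dosed 16 h with compounds under microsomal activation (HLM and NADPH).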

[7] = p53 small molecule agonists, cell-based qHTS assay with rat liver microsomes: qHTS cell viability counter screen (AID 1963580); further: nearly all actives have a fitted effect of over 45% in size; further: potency means the concentration at half of the fitted maximal effect
Method in brief: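 p53RE-bla HCT-116 cells (4,000/well) rested 5 h at 37 C, then given Tox21 compounds in DMSO with rat liver microsomes (0.5 mg/mL final) plus NADPH (0.5 mg/mL final) for 16 h at 37 C. Viability read by CellTiter-Glo luminescence after 30 min at room temperature.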

[8] = p53 small molecule agonists, cell-based qHTS assay: qHTS cell viability counter screen (AID 1963581); further: nearly all actives have a fitted effect of over 45% in size; further: potency means the concentration at half of the fitted maximal effect
Method in brief: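 Following 5 h attachment, HCT-116 p53RE-bla cells took up compound for 16 h at 37 C; the reporter was read with B/G FRET substrate (2 h RT), and viability then via CellTiter-Glo ATP luminescence.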

[9] = molecular target: 5-hydroxytryptamine receptor 2A (Homo sapiens) (UniProt P28223); assay: 5-hydroxytryptamine receptor 2A (HTR2A) small molecule antagonists, cell-based qHTS assay (AID 1963586); further: nearly all actives have a fitted effect of over 45% in size
5-hydroxytryptamine receptor 2A (Homo sapiens), sequence (P28223 whole entry, looked up): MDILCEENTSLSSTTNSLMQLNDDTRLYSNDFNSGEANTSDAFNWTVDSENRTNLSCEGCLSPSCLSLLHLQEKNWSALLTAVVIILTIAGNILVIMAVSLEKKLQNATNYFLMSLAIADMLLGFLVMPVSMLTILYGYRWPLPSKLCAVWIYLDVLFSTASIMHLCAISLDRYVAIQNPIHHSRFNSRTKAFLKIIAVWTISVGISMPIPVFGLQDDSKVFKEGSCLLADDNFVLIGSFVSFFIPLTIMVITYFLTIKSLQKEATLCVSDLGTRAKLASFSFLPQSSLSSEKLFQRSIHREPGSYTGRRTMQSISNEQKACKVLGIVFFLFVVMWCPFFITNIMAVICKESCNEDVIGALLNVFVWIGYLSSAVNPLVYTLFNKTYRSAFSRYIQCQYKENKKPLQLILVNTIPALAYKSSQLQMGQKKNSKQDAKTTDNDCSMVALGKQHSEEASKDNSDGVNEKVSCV
Method in brief: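 Antagonist-mode intracellular calcium assay: DOI (4 nM) added after 5 min compound pre-incubation at room temperature to dye-loaded HTR2A-CHO cells. Fluorescence followed for 3 min, sampled every second.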

[10] = molecular target: 5-hydroxytryptamine receptor 2A (Homo sapiens) (UniProt P28223); assay: 5-hydroxytryptamine receptor 2A (HTR2A) small molecule agonists, cell-based qHTS assay (AID 1963587); further: nearly all actives have a fitted effect of over 30% in size
Method in brief: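 HTR2A-CHO cells, plated 18 h at 37 C/5% CO2, dye-loaded 1 h at 37 C; compounds in DMSO added by pin tool (agonist mode). Intracellular calcium flux read as kinetic fluorescence on FDSS over 2 min at 1 s intervals.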

[11] = molecular target: Muscarinic acetylcholine receptor M1 (Homo sapiens) (UniProt P11229); assay: Cholinergic receptor muscarinic 1 (CHRM1) small molecule antagonists, cell-based qHTS assay (AID 1963588); further: nearly all actives have a fitted effect of over 40% in size; further: potency means the concentration at half of the fitted maximal effect
Muscarinic acetylcholine receptor M1 (Homo sapiens), sequence (P11229 whole entry, looked up): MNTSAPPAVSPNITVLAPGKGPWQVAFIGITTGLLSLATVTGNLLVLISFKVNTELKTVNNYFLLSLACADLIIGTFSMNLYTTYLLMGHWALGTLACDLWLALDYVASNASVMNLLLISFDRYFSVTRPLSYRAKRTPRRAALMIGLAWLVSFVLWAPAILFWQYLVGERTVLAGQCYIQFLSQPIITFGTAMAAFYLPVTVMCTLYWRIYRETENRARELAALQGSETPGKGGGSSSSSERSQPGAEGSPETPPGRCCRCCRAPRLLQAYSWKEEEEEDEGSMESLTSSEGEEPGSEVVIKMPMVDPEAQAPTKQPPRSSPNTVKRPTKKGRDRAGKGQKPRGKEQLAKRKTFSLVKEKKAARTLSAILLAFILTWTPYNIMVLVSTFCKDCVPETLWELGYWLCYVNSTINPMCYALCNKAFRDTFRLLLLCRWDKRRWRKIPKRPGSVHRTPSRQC
Method in brief: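 CHRM1-CHO calcium-flux assay, antagonist mode. Cells were seeded 18 h, dye-loaded 1 h at 37 C and given compound for 5 min at RT, then acetylcholine was added at 50nM. FDSS fluorescence was read 3 min; 15 concentrations, three runs.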

[12] = cAMP Responsive Elements (CRE) small molecule agonists, cell-based qHTS assay (AID 1963590)
Method in brief: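 A CRE-responsive beta-lactamase reporter in HEK 293T cells was used. Treatment ran 3 h at 37 C; detection used LiveBLAzer B/G FRET substrate for 2 h at room temperature.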

[13] = cAMP Responsive Elements (CRE) small molecule antagonists, cell-based qHTS assay (AID 1963591; active means well fitted inhibition curve with a large enough effect in the signal ratio in the repeat runs, not every such curve was filed as active; the % refers to the signal ratio)
Method in brief: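 HEK293T cells carrying a CRE-driven beta-lactamase reporter receive compound and NKH477 (0.25 uM final) for 3 h. Fluorescence from LiveBLAzer B/G FRET substrate is read after 2 h at room temperature.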

[14] = molecular target: Beta-2 adrenergic receptor (Homo sapiens) (UniProt P07550); assay: Adrenergic beta2 receptor (ADRB2) small molecule antagonists, cell-based qHTS assay (AID 1963592); further: series mostly up to about 92 µM; nearly all actives have a fitted effect of over 50% in size
Beta-2 adrenergic receptor (Homo sapiens), sequence (P07550 whole entry, looked up): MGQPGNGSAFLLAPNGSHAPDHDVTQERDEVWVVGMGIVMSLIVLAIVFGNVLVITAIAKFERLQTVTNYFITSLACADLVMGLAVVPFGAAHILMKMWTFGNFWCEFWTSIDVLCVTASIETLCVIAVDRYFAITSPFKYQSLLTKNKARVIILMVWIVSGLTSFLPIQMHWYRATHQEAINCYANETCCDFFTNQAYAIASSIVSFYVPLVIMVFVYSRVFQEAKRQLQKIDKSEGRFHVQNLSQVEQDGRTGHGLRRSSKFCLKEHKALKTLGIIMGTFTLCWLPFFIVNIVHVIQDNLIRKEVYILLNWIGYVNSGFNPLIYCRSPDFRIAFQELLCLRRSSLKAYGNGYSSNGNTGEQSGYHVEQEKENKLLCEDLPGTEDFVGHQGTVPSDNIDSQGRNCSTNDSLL
Method in brief: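 Cells (CHO, stable ADRB2 overexpression) incubated 18-20hr at 37C; compounds added from DMSO; agonist mix (1nM isoproterenol, 100uM IBMX, 25uM Ro-20-1724) added; 0.5hr RT; d2-cAMP and anti-cAMP-cryptate added; 1hr RT; 665/615 nm read.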

[15] = molecular target: D(2) dopamine receptor (Homo sapiens) (UniProt P14416); assay: Dopamine D2 receptor (DRD2) small molecule agonists, cell-based qHTS assay (AID 1963594); further: nearly all actives have a fitted effect of over 35% in size
D(2) dopamine receptor (Homo sapiens), sequence (P14416 whole entry, looked up): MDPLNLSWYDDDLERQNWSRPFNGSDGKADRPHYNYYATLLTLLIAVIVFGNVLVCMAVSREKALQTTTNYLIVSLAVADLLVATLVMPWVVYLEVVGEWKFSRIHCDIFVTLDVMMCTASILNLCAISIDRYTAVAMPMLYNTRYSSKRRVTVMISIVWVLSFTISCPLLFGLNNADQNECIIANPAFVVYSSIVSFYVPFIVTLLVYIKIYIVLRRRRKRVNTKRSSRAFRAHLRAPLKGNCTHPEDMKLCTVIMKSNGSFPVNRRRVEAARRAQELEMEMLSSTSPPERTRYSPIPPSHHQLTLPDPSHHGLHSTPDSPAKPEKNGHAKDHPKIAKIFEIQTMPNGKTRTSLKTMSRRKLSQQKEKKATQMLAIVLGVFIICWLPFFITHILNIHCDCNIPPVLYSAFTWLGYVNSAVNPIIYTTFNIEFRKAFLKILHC
Method in brief: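 HEK293 cells stably expressing DRD2 were cultured 24 h at 37 C, then given Ro20-1724 (0.1 mM final) and compounds for 10 min at room temperature. NKH477 (200nM) was then added for 30 min. cAMP was read by HTRF.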

[16] = molecular target: D(2) dopamine receptor (Homo sapiens) (UniProt P14416); assay: Dopamine D2 receptor (DRD2) small molecule antagonists, cell-based qHTS assay (AID 1963595; active means well fitted inhibition curve with a large enough effect in the signal ratio in the repeat runs, with a control signal flat; the % refers to the signal ratio; further: potency means the concentration at half of the fitted maximal effect)
Method in brief: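 Antagonism was scored as restored cAMP in HEK293-DRD2 cells. These cells were stimulated with 200 nM NKH477 and 12 nM quinpirole for 30 min at room temperature, in the presence of 0.1 mM Ro20-1724.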

[17] = molecular target: Muscarinic acetylcholine receptor M1 (Homo sapiens) (UniProt P11229); assay: Cholinergic receptor muscarinic 1 (CHRM1) small molecule agonists, cell-based qHTS assay (AID 1963589); further: nearly all actives have a fitted effect of over 35% in size
Method in brief: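 Measures agonist-induced intracellular calcium rise. Stable human CHRM1 CHO line, 1 h dye load at 37 C, compounds from DMSO, kinetic fluorescence read.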

[18] = molecular target: Beta-2 adrenergic receptor (Homo sapiens) (UniProt P07550); assay: Adrenergic beta2 receptor (ADRB2) small molecule agonists, cell-based qHTS assay (AID 1963593);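 further: CHO cells stably overexpressing human ADRB2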
Method in brief: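 CHO cells stably over-expressing ADRB2 were plated overnight at 37C, then dosed with compounds plus a stimulation mix containing 100uM IBMX and 25uM Ro-20-1724 for 0.5hr at room temperature. cAMP was measured by HTRF competition, 1hr.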

| Structure (SMILES) | Potency [1] | Potency [2] | Potency [3] | Potency [4] | Potency [5] | Potency [6] | Potency [7] | Potency [8] | Potency [9] | Potency [10] | Potency [11] | Potency [12] | Potency [13] | Potency [14] | Potency [15] | Potency [16] | Potency [17] | Potency [18] |
| --- | --- | --- | --- | --- | --- | --- | --- | --- | --- | --- | --- | --- | --- | --- | --- | --- | --- | --- |
| NC(=S)Nc1ccccc1 | inactive | 55.4 µM (active) and inactive | inactive | inactive | inactive | inactive | 29.4 µM (active) and inactive | inactive | inactive | inactive | inactive | inactive | inactive | inactive | inactive | inactive |  |  |
| Nc1ccc(-c2ccc(N)c(N)c2)cc1N | inactive | inactive and 68.6 µM (active) | inactive | inactive | inactive | inactive | inactive | inactive | inactive | inactive |  | inactive | inactive | inactive | inactive | inactive | inactive |  |
| OCCOCCO | inactive | inactive | inactive | inactive | inactive | inactive | inactive | inactive | inactive |  | inactive | inactive | inactive | inactive | inactive | inactive | inactive | inactive |
| Cc1ccc(N)cc1Cl | inactive | inactive | inactive | inactive | inactive | inactive | inactive | inactive | inactive | inactive | inactive | inactive | inactive |  | inactive | inactive | inactive | inactive |
| C[C@]12CC[C@H](O)CC1=CC[C@@H]1[C@@H]2CC[C@]2(C)C(=O)CC[C@@H]12 | inactive | inactive | inactive | inactive | inactive | inactive | inactive | inactive |  |  |  |  |  | inactive | inactive | inactive |  | inactive |
| O=C/C(Cl)=C(/Cl)C(=O)O | inactive | 68.5 µM (active) and 68.6 µM (active) | inactive | inactive | inactive | inactive | inactive | inactive | inactive | inactive | inactive | inactive | inactive |  | inactive | inactive | inactive | inactive |
| CCCCCCCC[N+](C)(CCCCCCCC)CCCCCCCC | 5.44 µM (active) and 6.87 µM (active) and 15.4 µM (active) | inactive | inactive | inactive | inactive | 5.75 µM (active) and 6.47 µM (active) and 25.7 µM (active) | 14.4 µM (active) and inactive and 40.8 µM (active) | 9.11 µM (active) and 2.58 µM (active) and 20.4 µM (active) | inactive | inactive | 5.93 µM (active) and inactive and 6.67 µM (active) |  |  | inactive | inactive | 54.4 µM (active) and inactive and 17.2 µM (active) | inactive |  |
| CCCC[n+]1ccccc1 | inactive | inactive | inactive | inactive | inactive | inactive | inactive | inactive |  |  | inactive | inactive | inactive | inactive | inactive | inactive |  | inactive |
| CCC[N+]1(C)CCCCC1 | inactive | inactive | inactive | inactive | inactive | inactive | inactive | inactive | inactive |  | inactive | inactive | inactive | inactive | inactive | inactive | inactive | inactive |
| Nc1ncn[nH]1 | inactive | inactive | inactive | inactive | inactive | inactive | inactive | inactive | inactive |  | inactive | inactive | inactive |  | inactive | inactive |  |  |
| Cc1ccc(N)c(C)c1 | inactive | inactive | inactive | inactive | inactive | inactive | inactive | inactive | inactive | inactive | inactive | inactive | inactive | inactive | inactive | inactive | inactive |  |
| CCN(CC)C(=S)S | 27.5 µM (active) and 7.65 µM (active) and 13.7 µM (active) | inactive | inactive | inactive | inactive | 29.1 µM (active) and inactive | inactive | inactive | inactive | inactive | inactive | inactive |  |  | inactive | inactive | inactive | inactive |
| Oc1cc(Cl)c(Cl)cc1Cl | inactive | inactive | inactive | inactive | inactive | inactive | 40.5 µM (active) and inactive | inactive | inactive | inactive | inactive |  | inactive | inactive | inactive | inactive | inactive |  |
| Cc1cc(C)cc(C)c1 | inactive | inactive | inactive | inactive | inactive | inactive | inactive | inactive | inactive | inactive | inactive | inactive | inactive | inactive | inactive | inactive | inactive |  |
| C=CC(Cl)CCl (stereo not given) | inactive | inactive | inactive | inactive | inactive | inactive |  | inactive | inactive |  | inactive | inactive | inactive | inactive | inactive | inactive | inactive |  |
| NNc1ccccc1 | inactive | inactive | inactive | inactive | inactive |  | inactive | inactive |  |  |  | inactive | inactive | inactive | inactive | inactive |  | inactive |
